Consider 40 compounds from PubChem BioAssay (NCATS).

Records with an inconclusive call do not appear. The source made the active and inactive calls. The call rests on the fitted dose curve; in most records, active means well fitted cell-killing curve with a large enough effect; inconclusive means small, poorly fitted or top-dose-only effect; inactive means flat fitted curve, though single readings scatter.
On the % scale 0 is the no-effect control and ±100 the full control effect.

The nature of the assay: qHTS assay to identify small molecule inhibitors of chordoma cells - UCH-2 (AID 1259356). The conditions noted are these: UCH-2 chordoma viability, CellTiter-Glo ATP luminescence, 48 h; series mostly up to 46.1 µM; activity change, negative = inhibition: at the top concentration. The source says:
NIH Chemical Genomics Center [NCGC]
Chordoma is a rare and slow growing tumor that can occur anywhere along the spine, from the base of the skull to the tailbone. Current treatment options for chordoma is surgery and radiation therapy for those who are not candidates for surgery. But chordomas tend to return in the same location or surrounding areas of the original tumor after surgery and/or radiation. Chemotherapy can slow down the progression of the tumor. As chordoma is slow growing, the general cytotoxic agents that kill fast growing cells are ineffective, and some patients have been reported to respond to molecularly targeted drugs.
NCATS Pharmaceutical Collection (NPC) containing approximately 3000 clinically approved and investigational drugs were used to screen at 15 concentrations in a chordoma cell lines, UCH-2, to identify small molecule compounds that can inhibit chordoma cell growth.
NCGC Assay Protocol Summary:
Human chordoma cell line UCH-2 was dispensed at 800 per well in 4uL of culture medium into white solid bottom 1536-well plates (Corning Life Sciences, Corning, NY) using a Multidrop Combi (Thermo Scientific, Waltham, MA) dispenser. The assay plates were incubated at 37 C and 5% CO2 for an overnight, and then 23nL of compounds dissolved in DMSO and positive control were transferred using a Pintool station (Wako, San Diego, CA). Compound treatment was followed by the addition of 1uL of the combination compounds (1uM Auranofin, 500nM each of Camptothecin, Doxorubicin, Rubitecan, and Topotecan) and assay medium to each well of the assay plates using Flying Reagent Dispenser (FRD, Aurora Discovery, San Diego, CA). The assay plates were incubated at 37 C and 5% CO2 for 48hr. Then 5uL of CellTiter-Glo reagent (Promega Corporation, Madison, WI) was added to each well of the assay plates using FRD. After 30min incubation at room temperature, the luminescence signal was quantified using a ViewLux plate reader (PerkinElmer, Shelton, CT).
On to `Cc1cccc(Nc2ccncc2S(=O)(=O)NC(=O)NC(C)C)c1`, for which the “activity change, negative = inhibition” value is -16% [at 20.6 µM] (inactive). The same measure for `CC1=CC(=O)c2ccccc2C1=O`: 22.2% (inactive).

Consider `CC(C)OC(=O)C(C(=O)OC(C)C)=C1SC=CS1`, for which the “activity change, negative = inhibition” value was 1.49% (inactive).

As to `COc1cc([C@@H]2c3cc4c(cc3[C@H](O)[C@H]3COC(=O)[C@H]23)OCO4)cc(OC)c1OC`, the “activity change, negative = inhibition” value is -6.92% (inactive). For the compound `Cc1onc(-c2ccccc2Cl)c1C(=O)N[C@@H]1C(=O)N2[C@@H]1SC(C)(C)[C@@H]2C(=O)O`, the “activity change, negative = inhibition” value was 0% [at 20.6 µM] (inactive). Turning to `CCn1cc(C(=O)O)c(=O)c2cc(F)c(N3CCN(C)CC3)cc21`, the “activity change, negative = inhibition” value was 1.84% (inactive). Consider `CS(=O)(=O)c1ccc([C@@H](O)[C@@H](CO)NC(=O)C(Cl)Cl)cc1`, for which the “activity change, negative = inhibition” value is 11.6% [at 20.6 µM] (inactive). For the compound `O=C(O)c1cn(C2CC2)c2cc(N3CCNCC3)c(F)cc2c1=O`, the “activity change, negative = inhibition” value is 12.1% [at 20.6 µM] (inactive). Next, `O=C(O)c1cc(=O)[nH]c(=O)[nH]1`: 11% (inactive); `COc1ncnc(NS(=O)(=O)c2ccc(N)cc2)c1OC`: 5.82% (inactive); `Nc1ccc(S(=O)(=O)Nc2ccccn2)cc1`: -2.38% [at 20.6 µM] (inactive). Next, `Cc1oc(=O)oc1CN1CCN(c2cc3c(cc2F)c(=O)c(C(=O)O)c2n3C(C)S2)CC1` (stereo not given): 20.3% (inactive).

In the case of `O=C(N[C@H](CO)[C@H](O)c1ccc([N+](=O)[O-])cc1)C(Cl)Cl`, the “activity change, negative = inhibition” value was -14.8% (inactive). Next, `CCC(=O)O[C@]1(C(=O)SCF)[C@H](C)C[C@H]2[C@@H]3C[C@H](F)C4=CC(=O)C=C[C@]4(C)[C@@]3(F)[C@@H](O)C[C@@]21C`: -1.23% [at 20.6 µM] (inactive); `CC(C)(C)NC(=O)[C@H]1CC[C@H]2[C@@H]3CC[C@H]4NC(=O)C=C[C@]4(C)[C@H]3CC[C@]12C`: 0.256% [at 20.6 µM] (inactive); `CCOc1cc(N)c(Cl)cc1C(=O)NCC1CN(Cc2ccc(F)cc2)CCO1` (stereo not given): 3.27% (inactive).

Consider `NC(=O)c1cccnc1`, for which the “activity change, negative = inhibition” value is 5.38% (inactive). Take `Cn1nnc2c(C(N)=O)ncn2c1=O`: the “activity change, negative = inhibition” value was 2.71% (inactive).

For the compound `CNCC[C@H](Oc1cccc2ccccc12)c1cccs1`, the “activity change, negative = inhibition” value is 5.93% (inactive).

On to `CC(=O)CC(c1ccccc1)c1c(O)c2ccccc2oc1=O` (stereo not given), for which the “activity change, negative = inhibition” value was -2.39% (inactive). Regarding `NCCCC(O)(P(=O)(O)O)P(=O)(O)O`, the “activity change, negative = inhibition” value was 12.3% (inactive). For `Cc1nnc(NS(=O)(=O)c2ccc(N)cc2)s1`, the “activity change, negative = inhibition” value was 5.73% (inactive). For the compound `CCc1c2c(nc3ccc(OC(=O)N4CCC(N5CCCCC5)CC4)cc13)-c1cc3c(c(=O)n1C2)COC(=O)[C@]3(O)CC`, the “activity change, negative = inhibition” value was 2.63% (inactive).

Turning to `COc1ccc(C(=O)CC(=O)c2ccc(C(C)(C)C)cc2)cc1`, the “activity change, negative = inhibition” value was 3.35% (inactive). `CN(CCOc1ccc(CC2SC(=O)NC2=O)cc1)c1ccccn1` (stereo not given): the “activity change, negative = inhibition” value is 0.201% (inactive). The same measure for `CCOC(=O)c1ccc(OC(=O)CCCCCN=C(N)N)cc1`: -0.189% [at 20.6 µM] (inactive); for `CN1CCCC(n2nc(Cc3ccc(Cl)cc3)c3ccccc3c2=O)CC1` (stereo not given): 6.12% (inactive); for `CCCN[C@H]1CCc2nc(N)sc2C1`: -17.6% (inactive). Next, `CC(C)Cn1cnc2c(N)nc3ccccc3c21`: 7.82% (inactive). The same measure for `CN(C)CCc1c[nH]c2ccc(CS(=O)(=O)N3CCCC3)cc12`: 2.38% (inactive); for `Cc1noc(NS(=O)(=O)c2ccc(N)cc2)c1C`: -7.84% (inactive).

Turning to `CO[C@@H]1[C@@H](OC(N)=O)[C@@H](O)[C@H](Oc2ccc3c(O)c(NC(=O)c4ccc(O)c(CC=C(C)C)c4)c(=O)oc3c2C)OC1(C)C`, the “activity change, negative = inhibition” value was -0.174% [at 20.6 µM] (inactive).

On to `CCOC(=O)c1ccc(C#Cc2ccc3c(c2)C(C)(C)CCS3)nc1`, for which the “activity change, negative = inhibition” value is 7.79% (inactive). For `CC(C)(C#N)c1cc(Cn2cncn2)cc(C(C)(C)C#N)c1`, the “activity change, negative = inhibition” value is 1.41% (inactive). Consider `CO[C@@]12[C@H](COC(N)=O)C3=C(C(=O)C(C)=C(N)C3=O)N1C[C@@H]1N[C@@H]12`, for which the “activity change, negative = inhibition” value is 6.23% (inactive). Regarding `COC(c1ccccc1)(c1ccccc1)[C@H](Oc1nc(C)cc(C)n1)C(=O)O`, the “activity change, negative = inhibition” value was 6.54% (inactive). As to `Cc1ncc([N+](=O)[O-])n1CCO`, the “activity change, negative = inhibition” value is 7.73% (inactive). As to `N[C@@H](Cc1ccc(O)c(O)c1)C(=O)O`, the “activity change, negative = inhibition” value was 2.91% (inactive). The same measure for `Cc1ccnc2c1NC(=O)c1cccnc1N2C1CC1`: 5.04% (inactive). The same measure for `CCOCC(O)COc1ccc(NC(=O)CC[S+](C)C)cc1` (stereo not given): -2.82% (inactive).
